Screening results from PubChem BioAssay.
SARS 3CLpro inh: SARS-CoV 3CLpro protease inhibition; inhibition, % at 6 µM; 0.14% of 290,000 active; recombinant SARS-CoV 3CLpro, quenched FRET peptide cleavage; in the data active = inhibition above about 12%
VHR inh abs: DUSP3 (human) phosphatase inhibition; inhibition, % at 13.3 µM; 0.52% of 290,000 active; recombinant VHR phosphatase, pNPP absorbance; in the data active = inhibition above about 50%
CCHF vOTU inh: blocks the CCHF virus ovarian tumor domain protease; inhibition, % at 11.5 µM; CCHFV vOTU protease, Pep-AMC fluorescence; 0.55% of 370,000 active; in the data active = inhibition above about 30%; also: 0% = vehicle wells with enzyme and 100% = no enzyme wells
RecA splice inh: blocks M. tuberculosis RecA intein splicing. inhibition, % (concentration not given with the values). cell-free RecA intein splicing, fluorescence. P9WHJ3. 0.75% of 290,000 active; in the data active = inhibition above about 30%;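 also: 0% = vehicle wells and 100% = reference inhibitor control wells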
GFP chromophore: counter-screen GFP chromophore formation inhibition. shares compounds with RecA splice inh. cell-free GFP chromophore formation, fluorescence. EC50, µM. 83% of 2,100 active. AID 434968; call rule not given here
The depositor's hits bear a star. Hits are enriched below; roughly 1.5% of the tested compounds scored in any of these assays.

`CC1=CC(=O)c2ccccc2C1=O` gave SARS 3CLpro inh -4.2, VHR inh abs 8.6, CCHF vOTU inh 11.2 and RecA splice inh 14.8.
`CCOc1ccccc1N(CC(=O)N1CCCC1)S(C)(=O)=O` gave SARS 3CLpro inh 0.5, VHR inh abs 0.1, CCHF vOTU inh -4.0 and RecA splice inh -1.1.
`COCc1ccc(CN2CCC(n3nccc3NC(=O)C(OC)c3ccccc3)CC2)o1` (stereo not given) gave SARS 3CLpro inh 5.2, VHR inh abs -9.1, CCHF vOTU inh 7.7 and RecA splice inh -1.4.
O=C1C(Cl)=C(N2CCCCC2)C(=O)N1c1ccccc1 was read as SARS 3CLpro inh -2.9, VHR inh abs 13.0, CCHF vOTU inh -2.7, RecA splice inh 40.9* and GFP chromophore 8.78*.
CCN1CCCCC(NC(=O)Cc2ccccc2)C1=O (stereo not given) was read as CCHF vOTU inh 0.0.
Cc1[nH]n(-c2ccccc2)c(=O)c1/C=N\NC(=O)C1COc2ccccc2O1 (stereo not given) was read as SARS 3CLpro inh 1.7, VHR inh abs 1.1, CCHF vOTU inh 3.9, RecA splice inh 38.1* and GFP chromophore >38.
Screening O=C(c1ccc(NS(=O)(=O)c2ccc(F)cc2)cc1)N1CCCCC1 returned CCHF vOTU inh 10.9 and RecA splice inh 0.6.
For CCOC(=O)C/C(C)=N/NC(=O)Nc1ccccc1 the results were SARS 3CLpro inh 0.7, VHR inh abs 13.5, CCHF vOTU inh 1.8 and RecA splice inh 7.2.
Screening O=C(Oc1ccc(N(C(=O)c2ccncc2)S(=O)(=O)c2ccc(Cl)cc2)cc1)c1ccncc1 returned SARS 3CLpro inh 0.2, VHR inh abs 22.0, CCHF vOTU inh 1.2, RecA splice inh 37.8* and GFP chromophore 32.5*.
`CN(CCc1ccccc1)C(c1cc2ccccc2o1)c1nnnn1C(C)(C)C` (stereo not given) gave CCHF vOTU inh -2.2.
Screening Cc1[nH]nc2c1C(c1ccc(F)cc1)C(C#N)=C(N)O2 (stereo not given) returned SARS 3CLpro inh -3.0, VHR inh abs -12.3 and CCHF vOTU inh -0.3.
`Cc1cc(C2C(C#N)=C(N)Oc3n[nH]c(C)c32)c(C)s1` (stereo not given) gave SARS 3CLpro inh -4.3, VHR inh abs 10.6, CCHF vOTU inh 0.0, RecA splice inh 80.8* and GFP chromophore 36.5*.
`COc1ccc(OC)c(N2C(=O)C(Cl)=C(N3CCCCC3)C2=O)c1` gave SARS 3CLpro inh 0.8, VHR inh abs -5.4, CCHF vOTU inh -4.2, RecA splice inh 62.6* and GFP chromophore 16.9*.
`Cc1nn(-c2ccccc2)c2sc(C(=O)NC3CCCC3)cc12` gave CCHF vOTU inh 1.0.
`Oc1cc(O)c2c(c1)O[C@H](c1ccc(O)c(O)c1)[C@H](O)C2` gave SARS 3CLpro inh 3.3, VHR inh abs 36.9, CCHF vOTU inh -7.0, RecA splice inh 35.6* and GFP chromophore >38.
Nc1ccc2nc(CCCCc3nc4ccccc4[nH]3)[nH]c2c1 was read as SARS 3CLpro inh 0.1, VHR inh abs 51.5*, CCHF vOTU inh -7.5, RecA splice inh 35.8* and GFP chromophore >38.
For CCOC(=O)CC[C@@H]1CC[C@]2(CCCN(Cc3ccccn3)C2)O1 the results were CCHF vOTU inh -0.7.
Screening COc1ccc(S(=O)(=O)Cc2ccc(C(=O)N3CCC4(CC3)OCCO4)o2)cc1 returned SARS 3CLpro inh -3.1, VHR inh abs -10.2, CCHF vOTU inh -0.8 and RecA splice inh -0.2.
`O=C(OCn1ncc(Cl)c(Cl)c1=O)c1cccc(C(F)(F)F)c1` gave SARS 3CLpro inh -1.1, VHR inh abs 4.1, RecA splice inh 93.9* and GFP chromophore 1.57*.
For CCN1CCN(CCCNC(=O)c2ccc3c(c2)NC(=O)c2ccccc2S3)CC1 the results were SARS 3CLpro inh 3.0, VHR inh abs 27.8, CCHF vOTU inh 14.4 and RecA splice inh -0.3.
For Cc1c(C)n(O)c2ccc3nonc3c12 the results were SARS 3CLpro inh -2.0, VHR inh abs -7.8, CCHF vOTU inh -6.0, RecA splice inh 55.6* and GFP chromophore 23.7*.
For Cc1[nH]nc2c1C(c1ccsc1C)C(C#N)=C(N)O2 (stereo not given) the results were SARS 3CLpro inh 2.5, VHR inh abs -5.5, CCHF vOTU inh 13.8, RecA splice inh 47.6* and GFP chromophore 27.8*.
COC(=O)c1cc(C(=O)OC)n(Cc2ccc(F)cc2)c1C was read as SARS 3CLpro inh 2.8, VHR inh abs -12.5, CCHF vOTU inh 12.6 and RecA splice inh 4.3.
`O=C(O)CCCCCN1C(=O)/C(=C/c2cn(-c3ccccc3)nc2-c2cccs2)SC1=S` gave CCHF vOTU inh -2.8.
`CC1=NNC(=O)/C1=C\c1cn(-c2ccccc2)nc1-c1cccs1` gave SARS 3CLpro inh -2.5, VHR inh abs -2.2, CCHF vOTU inh 2.1, RecA splice inh 97.1* and GFP chromophore 2.83*.
For Cc1ccc2c(c1)Oc1ccc([N+](=O)[O-])cc1C(=O)N2 the results were SARS 3CLpro inh -0.1, VHR inh abs -2.0, CCHF vOTU inh 6.1 and RecA splice inh 0.3.
O=C(Oc1ccc(Br)cc1)C1CC(=O)N(c2ccc(F)cc2)C1 (stereo not given) was read as SARS 3CLpro inh 1.3, VHR inh abs 1.8, CCHF vOTU inh -8.1, RecA splice inh 37.0* and GFP chromophore 35*.
Screening N#C/C(=C\c1ccc(O)c([N+](=O)[O-])c1)c1nc2ccccc2s1 returned SARS 3CLpro inh 0.4, VHR inh abs 1.7, CCHF vOTU inh 23.8, RecA splice inh 50.6* and GFP chromophore 22.6*.
O=C(NCc1ccccc1)C1CCN(S(=O)(=O)c2ccc(Cl)cc2)CC1 was read as SARS 3CLpro inh 2.7, VHR inh abs 29.6, CCHF vOTU inh 9.7 and RecA splice inh -4.9.
For CCC(C(=O)NCCCN1CCN(CC)CC1)n1nc(C)n2c(cc3occc32)c1=O (stereo not given) the results were SARS 3CLpro inh -1.2, VHR inh abs -8.2, CCHF vOTU inh -1.4 and RecA splice inh -3.1.
Cc1ccc2nc3c(cc2c1)c(C)nn3-c1ccccc1 was read as SARS 3CLpro inh -0.9, VHR inh abs -29.1, CCHF vOTU inh -9.6 and RecA splice inh -34.2.
COc1ccc2c(c1)-c1nc(/N=C/c3c(O)ccc4ccccc34)sc1CC2 was read as SARS 3CLpro inh 2.2, VHR inh abs -12.9, CCHF vOTU inh -10.1, RecA splice inh 51.1* and GFP chromophore >38.
For COc1cc(NC(=O)C2=COCCO2)c(OC)cc1Cl the results were CCHF vOTU inh -1.2 and RecA splice inh -1.4.
Cc1cc(C)cc(C(O)c2ncc(-c3cccc(F)c3)[nH]2)c1 (stereo not given) was read as CCHF vOTU inh -12.1.
O=C1C(Cl)=C(N2CCCCC2)C(=O)N1c1ccccc1Cl was read as SARS 3CLpro inh 3.5, VHR inh abs 4.8, CCHF vOTU inh 1.5, RecA splice inh 76.7* and GFP chromophore 6.17*.
Screening O=C1C(=O)c2ccccc2C([O-])=C1[n+]1ccccc1 returned SARS 3CLpro inh 0.2, VHR inh abs 17.0, CCHF vOTU inh 3.9, RecA splice inh 84.4* and GFP chromophore 6.86*.
For CCOc1ccccc1C1C(C#N)=C(N)Nc2onc(-c3ccccc3)c21 (stereo not given) the results were SARS 3CLpro inh 3.1, VHR inh abs 15.1, CCHF vOTU inh -12.0, RecA splice inh 78.1* and GFP chromophore 16.2*.
CC1CCN(CCCNC(=O)CN2CCN(Cc3ccc(Cl)cc3)C2=O)CC1 was read as SARS 3CLpro inh 1.4, VHR inh abs 22.6, CCHF vOTU inh -0.6 and RecA splice inh 0.3.
Screening Cn1c(NC(=O)c2cccc(Cn3cc(Cl)cn3)c2)nc2ccccc21 returned SARS 3CLpro inh -3.7, VHR inh abs 21.9, CCHF vOTU inh -6.7 and RecA splice inh -0.8.
